# Shown are actives, neighbours in structure and some others; about 2% of the full set was active somewhere.
# CHT allo act – human CHT allosteric activation. Q9GZV3. CHT-expressing cells, membrane potential dye, choline EC20; stronger effect = higher value; LV-AA mutant CHT in HEK293 cells. B-score at 10 µM. actives 0.49% (n = 310,000);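 active = initial fluorescence not abnormally high and integrated response B-score, plate-corrected, over 3 SD above library mean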
# EP2 modulator – modulates human prostaglandin E2 receptor EP2 signaling. P43116. EP2-expressing cells, cAMP HTRF FRET, PGE2 co-stimulation. induction, % at 25 µM. actives 0.83% (n = 260,000);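 active = compounds whose cAMP rise, as percent of the full-agonist control response, exceeds 60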;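 also: rat C6 glioma line stably carrying human EP2 under a CMV promoter; the protocol text gives 20 µM as final concentration; 100% = response of wells given 1 µM PGE2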
# Target sequence (P43116 whole entry, looked up): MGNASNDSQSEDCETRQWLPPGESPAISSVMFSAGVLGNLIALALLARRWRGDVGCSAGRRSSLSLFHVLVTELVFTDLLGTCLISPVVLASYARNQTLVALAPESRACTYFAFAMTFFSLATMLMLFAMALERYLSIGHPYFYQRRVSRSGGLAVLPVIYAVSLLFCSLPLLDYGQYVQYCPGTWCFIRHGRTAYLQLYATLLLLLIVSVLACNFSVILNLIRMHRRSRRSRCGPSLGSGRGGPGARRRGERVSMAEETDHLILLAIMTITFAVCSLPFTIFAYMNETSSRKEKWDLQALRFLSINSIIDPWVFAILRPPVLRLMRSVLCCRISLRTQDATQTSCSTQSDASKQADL
# CHT block – human CHT choline transport inhibition; CHT-expressing cells, membrane potential dye, choline response; stronger effect = lower value; B-score at 10 µM; actives 0.86% (n = 310,000); AID 488975;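 active = B-score over 3 SD under the library average, and starting fluorescence ratio not unusually high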;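 also: choline stimulus applied at its EC90 after an EC20 pre-addition; B-score computed on integrated fluorescence ratio after choline addition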
# PGE2 EP2 inh – EP2 receptor (human) inhibition | inhibition, % at 25 µM | AID 1422 | P43116 | actives 0.52% (n = 260,000) | C6 glioma cells expressing human EP2, cAMP TR-FRET; cells stimulated with saturating PGE2;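 active = percent inhibition above 40 after rounding to a whole number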;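 also: rat C6 glioma host cells with rolipram phosphodiesterase inhibitor present; the protocol text gives 20 µM as final concentration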
# CHT activ conf – human CHT activation, confirmatory screen. activation, % at 10 µM. CHT-expressing cells, membrane potential dye fluorescence (FDSS); % of choline EC20–EC90 response window; HEK293 expressing CHT LV-AA mutant; choline added at its EC20. shares compounds with CHT allo act. AID 504833. actives 91% (n = 2,500);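 active = primary screen active, with duplicate mean activation above negative control mean plus 3 SD, cut at about 11% in these data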
# HEK293 MP dye – activity in parental HEK293 cells lacking CHT. shares compounds with CHT allo act. membrane potential dye fluorescence (FDSS); measured after EC20 choline addition. ratio readout change at 10 µM, hits read low. AID 623908. actives 62% (n = 2,500);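 active = duplicate-averaged ratio beyond 3 SD from buffer wells, up or down, though filed actives are nearly all decreases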
# Active calls of the source: *; i = inactive; · = not tested or not shown.
SMILES,CHT allo act,EP2 modulator,CHT block,PGE2 EP2 inh,CHT activ conf,HEK293 MP dye
COc1ccc(OC)c2c(C)cc(N3CCN(C(=O)c4ccc(F)cc4)CC3)nc12,6.55*,-20.5,i,17.6,41.4*,-68.5*
CC(=NCCCn1ccnc1)C1=C(O)c2ccccc2C1=O,i,11.3,i,11.0,28.5*,-38.4*
Cc1cccn2c(=O)c3cc(C(=O)NCc4ccco4)c(=N)n(CCc4ccccc4)c3nc12,i,12.8,i,4.3,22.2*,-30.6*
Fc1ccc(-c2csc3[n+]2CCS3)cc1,i,29.2,i,9.2,·,·
CCCCCCCN1C(N(C)C)=NC[C@@H]1Cc1ccccc1,6.83*,·,i,·,25.3*,i
Nc1nc(NC(=S)Nc2ccccc2)cc(=O)[nH]1,·,-69.8,·,7.6,·,·
Cc1ccc(C(C(=O)NC2CCCC2)N(C(=O)c2csnn2)c2ccc(Cl)cc2)o1 (stereo unspecified),·,-5.2,·,12.2,·,·
COc1ccc(C)cc1Nc1n[n+](-c2ccccc2)c(-c2ccc(SC)cc2)s1,7.82*,·,i,·,46.5*,i
Nc1ncnc2c1cnn2-c1ccccc1,i,·,i,-4.1,·,·
CC(=O)C1=C(O)C(=O)N(Cc2ccccc2)C1c1ccc(F)cc1 (stereo unspecified),i,·,i,·,·,·
CCOc1ccc2[nH]c(=O)c(C(c3nnnn3C(C)(C)C)N3CCc4ccccc4C3)cc2c1 (stereo unspecified),·,36.8,·,8.3,·,·
CN(C)C1=NC[C@H](Cc2ccccc2)N1CCCCc1ccccc1,i,·,i,·,16.2*,i
Clc1cccc(-c2cc3nccc(C4CCCNC4)n3n2)c1 (stereo unspecified),·,-2.0,·,·,·,·
CC(=O)Nc1ccc(N/C(N)=N/c2nc(C)cc(C)n2)cc1,i,-36.8,i,6.5,·,·
CN(CC(=O)Nc1ccc(F)c(F)c1F)C(=O)c1cc(-c2ccncc2)nc2ccccc12,i,·,i,·,39.6*,i
CC(C)(C)OC(=O)N1Cc2ccccc2C[C@H]1C(=O)NC1CCCC1,i,·,i,·,2.1,i
CC(C)(C)NC(=O)CSc1n[nH]c(-c2ccccc2Cl)n1,·,-2.4,·,3.7,·,·
NC(N)=N/N=C(\c1ccccc1)c1ccc(O)cc1O,·,19.5,·,12.8,·,·
CN1C(=O)CS/C1=N\NC(=O)COc1cccc2cccnc12,6.64*,-2.0,i,4.3,48.4*,-55.8*
Cc1ccc2cc(C(c3nnnn3C3CCCCC3)N3CCC(O)CC3)c(=O)[nH]c2c1C (stereo unspecified),·,-54.4,·,5.5,·,·
Cc1noc(C)c1C(=O)OCC(=O)Nc1cc(Cl)ccc1Oc1ccccc1,6.72*,26.2,i,12.3,28.1*,i
CCN1CCN(c2nc3ccccc3n3cnnc23)CC1,i,-7.0,i,8.7,·,·
O=C(c1nn(Cc2ccccc2)c(=O)c2ccccc12)N1CCc2ccccc2C1,8.39*,31.9,i,8.0,28.3*,i
COc1c(O)c(=O)n2c3ccccc3c3ccnc1c32,i,·,i,·,41.3*,i
c1cncc(-c2nc(NCCCN3CCOCC3)c3c4c(sc3n2)CCC4)c1,6.92*,-37.6,i,8.3,24.5*,-46.9*
SMILES,CHT allo act,EP2 modulator,CHT block,PGE2 EP2 inh,CHT activ conf,HEK293 MP dye
O=C(CCCCn1c(=O)c2ccccc2n(Cc2ccccc2)c1=O)NC1CCN(Cc2ccccc2)CC1,i,-22.6,i,3.3,34.9*,-28.7*
O=C(NC1(C(F)(F)F)Oc2ccccc2O1)N1CCCC1,6.62*,32.5,i,7.0,0.5,i
O=C(NCc1ccncc1)c1ncoc1-c1ccc(F)cc1,·,-60.6,·,8.1,·,·
CCOC(=O)C1C(C)N=C2SCC(=O)N2C1c1cccc(Br)c1 (stereo unspecified),i,37.7,i,0.2,6.4,i
CC[C@@H](Cn1nc(-c2cccs2)ccc1=O)NC(=O)CCn1cnc2ccccc21,·,-15.8,·,9.4,·,·
O=C(NCCO)c1ccc2c3n(nc2c1)-c1ccc(Cl)cc1CO3,8.64*,8.6,i,8.1,19.8*,-22.7*
CN(C)c1ccnc(Nc2ccc(O)cc2)c1C#N,6.97*,-2.5,i,4.8,52.5*,-46.1*
O=C(c1nn(Cc2ccccc2)c(=O)c2ccccc12)N1CCN(c2ccccn2)CC1,7.56*,35.5,i,3.8,25.6*,i
c1ccc(N2CCN(c3ccc4nncn4n3)CC2)nc1,9.75*,0.6,i,6.9,66.1*,-58*
COC(=O)c1ccccc1S(=O)(=O)N(Cc1cc2cc(C)c(C)cc2[nH]c1=O)C1CCCCC1,·,0.2,·,9.0,·,·
Cc1n(C)c2cc(Cl)ccc2[n+]1Cc1ccccc1,9.3*,-4.7,i,11.5,65.1*,-44.2*
OCCCNC(=S)Nc1ccc2nc(-c3ccccn3)c(-c3ccccn3)nc2c1,i,10.8,i,11.2,·,·
CCOC(=O)c1cnc2ccc(C)cc2c1Sc1ccccc1,i,29.4,i,9.0,·,·
COc1cc(-c2nc(-c3cccnc3)no2)cc(OC)c1OC,i,27.5,i,8.7,·,·
CCn1c(COc2ccc(C)cc2)nnc1SCC(=O)N1c2ccccc2CC1C (stereo unspecified),·,-40.4,·,12.2,·,·
CCCC(c1nnnn1Cc1ccco1)N1CCN(c2cc(Cl)ccc2C)CC1 (stereo unspecified),6.66*,21.5,i,8.3,34.6*,i
CCC1CCCCN1CC(O)Cn1c2ccccc2n2c(=O)cc(C)c(C#N)c12 (stereo unspecified),7.7*,6.7,i,4.7,39.5*,-27.9*
O=C(c1ccc2c(c1)OCO2)N1CCC[C@H]1Cn1nc(-c2ccc(F)cc2)ccc1=O,·,-44.4,·,·,·,·
CCOC(=O)C1CCN(C(=O)CCc2nnc3ccc(N4CCN(C)CC4)nn23)CC1,8.11*,·,i,·,72.7*,-71.8*
COc1ccccc1CNc1cc(CSc2ccc(Cl)cc2)nc(C)n1,i,-35.5,i,11.8,22.7*,i
c1ccc(-c2ccccc2OCCCN2CCCC2)cc1,i,-26.9,i,6.1,1.9,i
O=C(c1ccccc1F)N(Cc1ccc2c(c1)OCO2)Cc1cc2cc3c(cc2n2nnnc12)OCO3,i,18.4,i,10.2,14.8*,i
Cc1ccc2ccc3cccnc3c2n1,6.88*,·,i,·,55.4*,-73*
Cc1ccn(CCNC(=O)Cn2nc(C(F)(F)F)c3c2CCCC3)n1,·,-9.9,·,8.8,·,·
CC(C)CC(COCc1ccc([N+](=O)[O-])cc1)N1CCN(C(=O)c2ccc(C(F)(F)F)cc2)CCC1=O (stereo unspecified),i,16.9,i,5.2,28.8*,i
COC(=O)c1ccc2c(c1)C(C)(C)C(/C=C/c1ccc(OC)c(OC)c1OC)=[N+]2C,6.48*,-12.5,i,17.6,59.4*,-64.9*
Cn1nnc2c[n+](CC(=O)c3ccc(Cl)cc3)cc(Br)c21,i,3.4,i,9.1,59.1*,-88.5*
